This is a sample that favours compounds with a hit; in the whole collection about 3.9% have one here.
Mtb FBA inh: Mtb fructose-bisphosphate aldolase inhibition | P9WQA3 | purified M. tuberculosis FBA, fluorescence read-out | inhibition, % at 1 µM | 360,000 compounds, 2.3% hits | AID 588726; in the data active = inhibition above about 27%
Target sequence (P9WQA3 whole entry, looked up): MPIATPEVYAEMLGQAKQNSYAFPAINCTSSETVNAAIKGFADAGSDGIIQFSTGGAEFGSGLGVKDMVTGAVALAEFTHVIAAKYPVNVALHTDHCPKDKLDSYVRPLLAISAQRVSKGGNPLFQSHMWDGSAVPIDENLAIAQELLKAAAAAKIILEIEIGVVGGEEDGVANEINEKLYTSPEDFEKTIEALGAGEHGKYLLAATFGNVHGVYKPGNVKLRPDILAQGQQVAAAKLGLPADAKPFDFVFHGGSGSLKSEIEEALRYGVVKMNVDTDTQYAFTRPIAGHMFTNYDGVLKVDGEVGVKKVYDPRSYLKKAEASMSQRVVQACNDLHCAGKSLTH
Vc quorum ag-1: inducers of Vibrio cholerae quorum light production without autoinducers; V. cholerae BH1578 lux reporter, luminescence, 6 h; activation, % at 18.7 µM; 350,000 compounds, 0.16% hits; in the data active = activation mostly above about 9.7%, no sharp cut-off
GDH-TPI inh: GDH-TPI coupled enzyme inhibition counter-screen; GDH-TPI coupled enzyme counterscreen, NADH absorbance; inhibition, % at 4.8 µM; 360,000 compounds, 1.2% hits; AID 588335
CCHFV vOTU inh: blocks the CCHF virus ovarian tumor domain protease; CCHFV vOTU protease, Pep-AMC fluorescence; inhibition, % at 11.5 µM; 370,000 compounds, 0.55% hits; AID 651958
Vc quorum ag-2: inducers of V. cholerae quorum light production without autoinducers; shares compounds with Vc quorum ag-1; activation, % at 50 µM; V. cholerae BH1578 lux reporter, luminescence, 6 h; AID 602243; 620 tested, under 10 active; call rule not given here
Of the large screens only hits and unclear results are named; the others gave an inactive call (follow-up assays come after a bar, where shown). Cut-off read from the data, not from the text of the source, unless noted: active = inhibition above about 30%; inactive = the rest.

O=C(NCCc1ccccc1Cl)[C@@H]1CCCN1C(=O)[C@@H](NC(=O)N1CCOCC1)c1ccccc1	none (no result: Mtb FBA inh, Vc quorum ag-1, GDH-TPI inh)
C/C(=N\N=C1\NC(=O)CC(C(=O)O)S1)c1cccs1 (stereo not drawn)	none
COCc1nnc(NS(=O)(=O)c2ccc(Br)cc2)s1	Vc quorum ag-1 27.8 | Vc quorum ag-2 inactive
C/C(Cc1ccccc1)=N\NC(=O)CNC(=O)c1ccccc1Br	none
COc1ccc(C(=O)COC(=O)c2cccc(-n3cnnn3)c2)c(OC)c1	none | Vc quorum ag-2 inactive
C/C(=N/NC(=O)CNC(=O)c1cccnc1)c1ccccc1	none
CCC(C(=O)NCCN1CCN(C)CC1)n1c(C)c2cnn(-c3ccccc3)c(=O)c2c1C (stereo not drawn)	none
COc1cccc(-c2nc(OC(C)C)c3ccccc3n2)c1	Vc quorum ag-1 25.0 | Vc quorum ag-2 inactive
COc1ccc(CCNC(=O)C(=O)NCC2CCCN2S(=O)(=O)c2ccc(OC)cc2)cc1 (stereo not drawn)	Vc quorum ag-1 28.6 | Vc quorum ag-2 inactive
Cc1ccc2c(c1)NC(=O)C(CC(=O)NCc1cccnc1)O2 (stereo not drawn)	none
COc1ccc(NC(=O)C(=O)NCC2CCCN2S(=O)(=O)c2ccc(C)cc2)cc1 (stereo not drawn)	none | Vc quorum ag-2 inactive
COc1ccc(-c2nc(N)ncc2Oc2ccccc2Br)c(O)c1	Vc quorum ag-1 36 | Vc quorum ag-2 inactive
CC(C)Cn1c(CN2CCN(C)C(CCO)C2)nc2ccccc21 (stereo not drawn)	Vc quorum ag-1 72 | Vc quorum ag-2 inactive
CCCS(=O)(=O)N1CCC(C(=O)N2CCN(C(=O)OCC)CC2)CC1	Vc quorum ag-1 15.0 | Vc quorum ag-2 inactive
CC(=O)c1ccc(Oc2cc(C)nc(NCc3ccccc3)n2)cc1	Vc quorum ag-1 25.0 | Vc quorum ag-2 inactive
COC(=O)c1cnn(-c2nc(-c3ccccc3)cs2)c1N	Vc quorum ag-1 70 | Vc quorum ag-2 inactive
CCOCCCN1CC(C(=O)NCCc2ccc(C)cc2)CC1=O (stereo not drawn)	Vc quorum ag-1 16.7 | Vc quorum ag-2 inactive
CCOC(=O)Nc1ccc(Oc2ccccc2)cc1	none
COc1ccccc1CNC(=O)COC(=O)c1n[nH]c2ccccc12	none | Vc quorum ag-2 inactive
O=C(c1ccccc1)N1CCC(c2nc(-c3ccc(S(=O)(=O)N4CCOCC4)cc3)no2)CC1	none | Vc quorum ag-2 inactive
COc1ccc(NC(=O)CCC(=O)Nc2ccc3nc(N4CCOCC4)cc(C)c3c2)c(OC)c1	none
CC(=O)Nc1ccc2nc(-c3cccnc3)[nH]c2c1	Vc quorum ag-1 75.4 | Vc quorum ag-2 inactive
Cc1cc(F)ccc1-c1cc(C(=O)NCc2cc(C(F)(F)F)cc(C(F)(F)F)c2)[nH]n1	none
O=C(COC(=O)c1ccc2c(c1)OCCO2)Nc1ccc(F)cc1F	none
CCC(=O)c1coc2ccc(O)cc12	Vc quorum ag-1 25.0 | Vc quorum ag-2 inactive
Cn1c(=O)oc2cc(S(=O)(=O)N3CCN(c4ccc(F)cc4)CC3)ccc21	Vc quorum ag-1 97 | Vc quorum ag-2 inactive
CCOC(=O)C1CCN(C(=O)C2c3ccccc3C(=O)N(C)C2c2ccc(OC)cc2)CC1 (stereo not drawn)	Vc quorum ag-1 16.7 | Vc quorum ag-2 inactive
CCOC(=O)c1nnn(-c2nonc2N)c1CN1CCc2ccccc2C1	none | Vc quorum ag-2 inactive
CCC(CC)c1nnc(NC(=O)COc2ccc3c(C)cc(=O)oc3c2)s1	none | Vc quorum ag-2 inactive
COc1ccccc1NC(=O)c1nn(-c2ccc(Cl)cc2)ccc1=O	Vc quorum ag-1 25.0 | Vc quorum ag-2 inactive
CCOCCCNCC(O)c1ccccc1 (stereo not drawn)	none
C[C@H](NC(=O)c1nc[nH]c1C(=O)NC[C@@H](C)O)c1ccccc1	none
CCOC(=O)C1(C)CCN1C(=O)c1cc2ccccc2s1 (stereo not drawn)	none
O=C(Nc1ccc(-c2cn3ccsc3n2)cc1)c1ccc(F)c(S(=O)(=O)N2CCOCC2)c1	none | Vc quorum ag-2 inactive
O=C(O)c1ccc(CS(=O)c2cccc(C(F)(F)F)c2)o1 (stereo not drawn)	none
CCCCn1c(=O)[nH]c(=O)c2c1nc(COc1ccc(C#N)cc1)n2CCC	none | Vc quorum ag-2 inactive
COc1ccc2nc(SC(C)C(=O)NCC(=O)Nc3ccc(F)c(F)c3F)[nH]c2c1 (stereo not drawn)	none | Vc quorum ag-2 inactive
O=[N+]([O-])c1ccc(NCCN2CCOCC2)c([N+](=O)[O-])c1	Vc quorum ag-1 33 | Vc quorum ag-2 inactive
Cn1c(=O)c(=O)n(C)c2cc(S(=O)(=O)N3CCCCC3)ccc21	none
Cc1ccc(CN2C(=O)CCC2C(=O)NCCN(CC(C)C)CC(C)C)cc1 (stereo not drawn)	none | Vc quorum ag-2 inactive
Cc1cc(C)c(C#N)c(N2CCOCC2)n1	none
CCN1/C(=C2\C(=O)N(C)C(=S)N2c2ccccc2)C=Cc2ccccc21	none
CCC(O)(CCN1CCCCC1)c1ccccc1 (stereo not drawn)	none | Vc quorum ag-2 inactive
CCC(C)Nc1nc(N)c([N+](=O)[O-])c(NCCO)n1 (stereo not drawn)	none
CCn1nnnc1NCc1ccc(SC)cc1	none (no result: Vc quorum ag-1) | Vc quorum ag-2 inactive
C/C(=N\NC(=O)c1ccc(N(C)C)cc1)c1ccc(C)c(C)c1	none
O=C(Nc1nnc(C(F)(F)F)s1)C1COc2ccccc2O1 (stereo not drawn)	none | Vc quorum ag-2 inactive
O=C(Nc1ccc(Cl)cc1)N1CCOC12CCC1(CC2)OCCO1	none
CCOc1ccc(C2C(C(=O)c3cccs3)=C(O)C(=O)N2CCN2CCOCC2)cc1 (stereo not drawn)	none
CCOC(=O)CSc1nc2ccccc2c(=O)n1Cc1ccco1	none
Cc1cccc(N(CC(N)=O)C2SC(=O)N(c3ccccc3)C2=O)c1 (stereo not drawn)	Vc quorum ag-1 25.0 | Vc quorum ag-2 inactive
Cc1cc(C)n(-c2ccc(C(=O)Nc3nc4ccccc4s3)cc2)n1	none
Cc1ccc(C(=O)N/N=C\c2ccccn2)cn1	none
O=S1(=O)N[C@@H](Cc2ccccc2)COc2cc(N3CC[C@H](O)C3)ccc21	none (no result: Mtb FBA inh, Vc quorum ag-1, GDH-TPI inh)
CCOc1ccccc1NC(=O)CCCCCN1C(=O)[C@@H]2Cc3ccccc3CN2C1=O	none
Cc1ccc(Nc2ccc(S(=O)(=O)N3CCOCC3)cc2[N+](=O)[O-])cc1C	none
COc1cccc(NC(=O)c2ccc3c(c2)OCO3)c1	none
O=C(CCc1ccccc1)NNC(=O)COc1ccc(Br)cc1	none
O=C1C[C@@H]2c3c(cccc3CN1Cc1ccccc1Br)C[C@@H](O)[C@H]2O	none
COC(=O)C1CN(Cc2ccc(C)cc2)CCS(=O)(=O)N1Cc1cn(Cc2ccc(Cl)cc2)nn1 (stereo not drawn)	none (no result: Mtb FBA inh, Vc quorum ag-1, GDH-TPI inh)
CC(C)CCNC(=O)C(=O)Nc1ccc2c(c1)N(S(=O)(=O)c1cccs1)CCC2	none
Cc1cccc(N2CCN(C(=O)Cn3cccc3C(=O)c3ccccc3)CC2)c1C	none | Vc quorum ag-2 inactive
C=CCn1c(-c2cc(OC)cc(OC)c2)n[nH]c1=S	Vc quorum ag-1 22 | Vc quorum ag-2 inactive
O=S(=O)(Nc1ccc(-c2csc(-c3ccccc3)n2)cc1)c1ccc(F)cc1	Vc quorum ag-1 25.0 | Vc quorum ag-2 inactive
O=C(NCc1ccco1)C1CCCN1S(=O)(=O)c1ccc2ccccc2c1 (stereo not drawn)	none | Vc quorum ag-2 inactive
COC(=O)c1sc2ncccc2c1OCc1c(Cl)cccc1Cl	none | Vc quorum ag-2 inactive
CC(C)CNC(=O)c1coc(=O)c(Br)c1	none
COC(=O)c1[nH]c2ccc(C)cc2c1NC(=O)Nc1ccc(OC)cc1	Vc quorum ag-1 18 | Vc quorum ag-2 inactive
O=C(COC(=O)c1ccc(Br)cc1)NC1CCCC1	Vc quorum ag-1 131 | Vc quorum ag-2 inactive

Bioassay records (PubChem BioAssay)
